# Screens: PubChem BioAssay, Broad Institute
# Only a selection was taken, and hits are over-represented in it overall.
# Tg IFNy HTS = T. gondii growth inhibition under IFN-gamma. Toxoplasma gondii growth in IFN-gamma-treated host cells; stronger effect = lower value. activity change, negative = inhibition, % (test concentration not listed). 3.8% of 69,000 active. AID 1259416; in the data active means activity change below about -70%, passing the limit was not always enough;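 further: host cells are HeLa cells infected with Toxoplasma gondii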
# Numbers without * were called inactive; i = inactive; ! = a repeat was not active.
SMILES,Tg IFNy HTS
FC(F)(F)Oc1ccc(Nc2n[nH]c(=S)s2)cc1,-92.1*
CSc1ccc(NC(=O)N2CCC(c3nc(C(=O)N4CCCCC4)c(C)o3)CC2)cc1,-63.7
CC[C@H]1N(CCOCc2ccccc2)CCC[C@@]12CCC(=O)N2C,14.1
c1ccc(-c2cn3nc(-c4ccccn4)c(-c4ccccn4)nc3n2)cc1,22.6
CC(C)N1C2CCN(C(=O)c3ccc[nH]3)CC2C[C@H]1CN1CCCC1 (some centres undefined),8.9
CCCOC1CCCN(c2ccnc(C(=O)NCc3ccco3)c2)C1 (centres undefined),1.9
Cc1cc(=O)[nH]n(-c2ccccc2)c1=O,-48.8
O=C(NCC(O)c1ccccc1)c1ccc(NC(=O)C2CCC2)cc1 (centres undefined),7.4
Cc1c(-c2nnnn2-c2ccc(F)cc2)cnc2cc3c(cc12)OCO3,77.7
Cc1c(-c2ccccc2)sc(N)c1C#N,-11.6
CC1(c2cccs2)NC(=O)N(Cc2ccccc2)C1=O (centres undefined),17.4
CCc1ccc2c(c1)cc(S(=O)(=O)c1ccccc1)c(=O)n2CC(=O)NCc1ccc(F)cc1,-46.5
COc1ccc(C(=O)N2C[C@H]3[C@@H](c4ccccc42)[C@@H](CO)N3Cc2ccccc2Cl)cc1,0.7
CSc1nnc(CC2CCN(Cc3cccc4nsnc34)CC2)n1C,9.3
COc1ccc(-c2nc(CCNC(=O)c3ccccc3F)cs2)cc1,412.4
Cc1ccc2[nH]cc(-c3nccc(C(F)(F)F)n3)c2c1,-11.7
CCc1ccccc1NC(=O)COc1nc(C)nc2ccccc12,-6.2
C=CC(=O)Nc1cccc(Oc2nc(Nc3ccc(N4CCN(C)CC4)cc3OC)ncc2Cl)c1,-66.9
Cc1cnc(CNC(=O)C2=NOC3(CCN(C(C)C)C3)C2)cn1 (centres undefined),-3.1
COc1cc(CCc2cc(NC(=O)c3ccc(N4C[C@@H](C)N[C@@H](C)C4)cc3)n[nH]2)cc(OC)c1,-74.5*
COc1cccc2c1C(=O)c1c(O)c3c(c(O)c1C2=O)C[C@@](O)(C(=O)CO)C[C@@H]3OC1C[C@H](N)[C@H](O)[C@H](C)O1 (some centres undefined),-89.6*
Cc1ccc(OCCCN(C)C(=O)C2CCNCC2)cc1C,-2.4
COCCn1c2c(ccc1=O)CCN(C(=O)N1CCOCC1)CC2,-1.3
Cc1ccc(C(=O)N2CCC3(CC2)Nc2ccc(C)c(C)c2-n2cccc23)cc1F,-5.8
COc1ccc2c(c1)O[C@H]1c3ccc(OC)cc3OC[C@@H]21,-20.5
SMILES,Tg IFNy HTS
CCCC(=O)NCCc1sc(-c2ccc(Cl)cc2)nc1C,218.5
Cc1ncc(-c2ccncc2)c(CCNC(=O)CS(=O)(=O)c2ccc(F)cc2)n1,18.1
CN(C)CCN1CCOCC2(CCCN(C(=O)c3ccc4cc[nH]c4c3)C2)C1 (centres undefined),-51.2
CCCCNS(=O)(=O)c1ccc(S(=O)(=O)NCc2ccncc2)cc1,-80.4*
O=C(c1cc(-c2ccccc2)no1)N1CCCC(c2cc(C(F)(F)F)n3ncnc3n2)C1 (centres undefined),-51.9
NS(=O)(=O)c1ccc(CCn2cnnc2)cc1,-2.7
Cc1nn(C)c(Cl)c1CN(CCN1CCOCC1)Cc1ccco1,-13.1
Cc1ncc(CN2CCSCC2)c(CO)c1O,-75.9*
CN1C(=O)CCc2cc(NS(=O)(=O)c3ccc(Br)s3)ccc21,-97.1*
Cc1ccc(Oc2ccc(CNC(=O)c3c(-c4ccncc4)noc3C)cc2)cc1,-84.1*
Cc1ccc(C)c(NC(=O)Cn2cc(C#N)c3ccccc32)c1,9.8
COc1cc2c(cc1OC)CN(CC(=O)NC(C)c1cn(C)nc1C)CC2 (centres undefined),1.8
CCN(Cc1nc(COC)no1)C(=O)c1ccc2nc(C)[nH]c2c1,11.7
O=C1CSC(=O)N1CCS(=O)(=O)c1ccc(Cl)cc1,-1.5
CC(C)c1ccc(NC(=O)C2CC(=O)N(CCc3c[nH]c4ccc(F)cc34)C2)cc1 (centres undefined),-80.8*
O=c1[nH]cc(Nc2ccccc2)c(=O)[nH]1,27.3
CN(C)CCN1C2(CCN(Cc3nccs3)C2)c2ccccc2S1(=O)=O (centres undefined),0.2
c1nc(N2C[C@@H]3C4CCC(CC4)[C@@H]3C2)c2cc[nH]c2n1,34.8
Cc1noc(C)c1NC(=O)c1cccc(CN2CCC3(CC2)CNC(=O)O3)c1,0.9
CC1Cc2ccccc2N1S(=O)(=O)c1csc(C(=O)Nc2ccccc2)c1 (centres undefined),-103.0*
Nc1nc(Cl)nc2c1ncn2[C@H]1C[C@H](O)[C@@H](CO)O1,-73.3*!
O=C1COc2cc3c(cc2N1)NC(=O)CC3c1nccs1 (centres undefined),-1.0
CN1C(=O)CCc2cc(NS(=O)(=O)c3cccc(Cl)c3)ccc21,-12.4
CCOc1ccc(CNC(=O)c2nnn(Cc3nc(-c4cccc(C)c4)oc3C)c2C)cc1,-34.4
Cn1nc(C(F)(F)F)cc1-c1ccc(NC(=O)Nc2cccc(C(F)(F)F)c2)s1,-90.2*
SMILES,Tg IFNy HTS
COc1ccc(-c2nc(Cn3ccn4nc(-c5ccccc5)cc4c3=O)c(C)o2)c(OC)c1,i
Cc1ccc(C2(C(=O)NCc3nnc(-c4cnccn4)o3)CCCC2)cc1,163.6
Cc1ccc(S(=O)(=O)NCc2cccc(OCC3CCCO3)c2)s1 (centres undefined),12.9
CC1CN(C)CCC1CCc1ccc(NC(=O)c2cnccn2)cc1 (centres undefined),84.9
O=C(Nc1ccc(Cl)cc1)Nc1ccccc1Sc1c(Cl)cncc1Cl,-97.0*
Cc1cc(N2CCCN(Cc3cc(-c4ccccc4)no3)CC2)ccn1,-20.2
C=CCc1c(C)nc2ccc(C(=O)OCC)cc2c1Cl,-102.0*
Cc1ccc2[nH]c(C(=O)N3CCN(c4ccccn4)CC3)c(NC(=O)c3ccc(Cl)cc3)c2c1,12.2
O=C(C[C@@H]1CC[C@H]2[C@@H](COC[C@H](O)CN2C(=O)c2ccncc2)O1)Nc1ccc(-c2ccccc2)cc1,-43.0
CNC(=O)[C@@H]1CC2CN(S(=O)(=O)c3ccccc3)CC2N1C(C)=O (some centres undefined),31.0
O=S1(=O)CCC(NCc2ccco2)C1 (centres undefined),34.2
CCCCN(C)Cc1ccc(C(=O)Nc2c(C)noc2C)cc1,-4.4
Cn1cc(N2C[C@@H]3CN(Cc4ccoc4)C[C@H]3C2=O)cn1,14.0
CN(C)C(=O)CC1CC2(CCN(Cc3cnn(C)c3)CC2)Oc2ccccc21 (centres undefined),5.6
Cc1ccc(NC(=O)c2ccc(CN3CCN(C)CC3)cc2)cc1Nc1nc(-c2cccnc2)cs1,4.1
O=C(Cn1cccnc1=O)N1CC[C@@H](c2ccc3ccccc3c2)[C@H](O)C1,-19.7
C/C=C/c1ccc2c(c1)O[C@@H](CN(C)C(=O)Nc1ccc(OC)cc1)[C@@H](C)CN([C@@H](C)CO)S2(=O)=O,100.2
Cc1ccc(S(=O)(=O)NCCc2sc(-c3cccc(F)c3)nc2C)c(C)c1,82.1
CCOc1ccc(C2c3[nH]c4ccccc4c3CCN2C(=O)c2ccc(C)cc2)cc1 (centres undefined),-95.0*
O=C(O)CNS(=O)(=O)c1cccc2cccnc12,15.9
COc1ccc(NC(=O)Nc2ccc(-c3nc(-c4ccccc4)co3)cc2)cc1Cl,34.1
Oc1ccc([C@H]2COc3cc(O)ccc3C2)cc1,-73.2*!
CCc1cc(-c2cccc(NC(C)=O)c2)nc(N2CCOCC2)n1,-25.5
CCN(CC)c1ncnc2c1cnn2-c1ccccc1,i
COc1ccccc1-c1cc(C(=O)Nc2cccc(CCc3ccncc3)c2)[nH]n1,-91.8*
CCOc1cccc(C(=O)N2C[C@@H]3COC[C@]3(COCC3CC3)C2)c1,97.9
